Targets with a hit are over-represented here; the source holds about 7,900 in all. About 0.6% of all pairs of compound and target were hits. Values without a mark were called inactive.
Legend:
Assay in all cases: log2 fold change, soluble protein after heating vs DMSO (PISA); higher = thermal stabilisation; K562 cells, 10 uM, 30 min; active = over 0.2 and 3.5 SD of the protein, either way, in both replicates (recomputed)
[1] = compound: C#Cc1cccc(Nc2ncnc3cc(OCCOC)c(OCCOC)cc23)c1 [erlotinib]
In short: (§1)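 K562 cells (2×10^6 cells/mL) were treated with 10 μM compound for 30 min, and aliquots were heated for 3 min over 48°C-58°C. Pooled aliquots were extracted in PBS with 0.5% NP-40 at 4°C, and the supernatant after 21,000xg for 90 min was measured by TMTpro 16plex LC-MS/MS with channel sums equalised. Reported thermal stability, relative to control samples and from duplicates, is a log2 fold change.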

[2] = compound: C/C(=N\NC(=O)C1=CC(=CC=C1)S(=O)(=O)N2CCOCC2)/C3=C(C=CC(=C3)Cl)O
In short: as §1

[3] = compound: C1=CC(=C(C=C1Cl)C2=NC3=NC=CN=C3C(=N2)NC4=CC=NC=C4)F
In short: as §1

[4] = compound: C1=CC(=CC=C1C2=NC3=C(N2)C=C(C=C3)C(=O)N)OC4=CC=C(C=C4)Cl
In short: as §1

[5] = compound: C1=CC2=C(C=CC(=C2)/C=C\3/C(=O)NC(=NCC4=CC=CS4)S3)N=C1
In short: as §1

[6] = compound: C1=CC2=NC=CN=C2C=C1/C=C/3\C(=O)NC(=O)S3
In short: as §1

[7] = compound: C1=CC=C(C=C1)C2=NC(=C(N2)C3=CC=NC=C3)C4=CC(=C(C=C4)Cl)O
In short: as §1

[8] = compound: C1=CC=C2C(=C1)C3=NNC4=CC=CC(=C43)C2=O
In short: as §1

[9] = compound: C1CCN(C1)C(=O)NC2=CC=CC(=C2)NC3=NC=C(C(=N3)NCCC4=CN=CN4)Br
In short: as §1

[10] = compound: C1CN(CCC1(CC2=CC=C(C=C2)Cl)N)C3=NC=NC4=C3C=CN4
In short: as §1

Chain of UniProt Q96GG9 (Q96GG9 whole entry, looked up): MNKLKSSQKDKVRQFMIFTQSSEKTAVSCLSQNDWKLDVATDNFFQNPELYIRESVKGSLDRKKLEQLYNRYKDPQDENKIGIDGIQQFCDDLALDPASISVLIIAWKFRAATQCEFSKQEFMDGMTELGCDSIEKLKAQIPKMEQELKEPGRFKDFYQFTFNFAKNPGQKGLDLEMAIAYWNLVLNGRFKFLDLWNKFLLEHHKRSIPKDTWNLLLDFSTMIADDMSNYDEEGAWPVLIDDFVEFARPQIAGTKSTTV
Chain of UniProt Q9Y485 (Q9Y485 whole entry, looked up): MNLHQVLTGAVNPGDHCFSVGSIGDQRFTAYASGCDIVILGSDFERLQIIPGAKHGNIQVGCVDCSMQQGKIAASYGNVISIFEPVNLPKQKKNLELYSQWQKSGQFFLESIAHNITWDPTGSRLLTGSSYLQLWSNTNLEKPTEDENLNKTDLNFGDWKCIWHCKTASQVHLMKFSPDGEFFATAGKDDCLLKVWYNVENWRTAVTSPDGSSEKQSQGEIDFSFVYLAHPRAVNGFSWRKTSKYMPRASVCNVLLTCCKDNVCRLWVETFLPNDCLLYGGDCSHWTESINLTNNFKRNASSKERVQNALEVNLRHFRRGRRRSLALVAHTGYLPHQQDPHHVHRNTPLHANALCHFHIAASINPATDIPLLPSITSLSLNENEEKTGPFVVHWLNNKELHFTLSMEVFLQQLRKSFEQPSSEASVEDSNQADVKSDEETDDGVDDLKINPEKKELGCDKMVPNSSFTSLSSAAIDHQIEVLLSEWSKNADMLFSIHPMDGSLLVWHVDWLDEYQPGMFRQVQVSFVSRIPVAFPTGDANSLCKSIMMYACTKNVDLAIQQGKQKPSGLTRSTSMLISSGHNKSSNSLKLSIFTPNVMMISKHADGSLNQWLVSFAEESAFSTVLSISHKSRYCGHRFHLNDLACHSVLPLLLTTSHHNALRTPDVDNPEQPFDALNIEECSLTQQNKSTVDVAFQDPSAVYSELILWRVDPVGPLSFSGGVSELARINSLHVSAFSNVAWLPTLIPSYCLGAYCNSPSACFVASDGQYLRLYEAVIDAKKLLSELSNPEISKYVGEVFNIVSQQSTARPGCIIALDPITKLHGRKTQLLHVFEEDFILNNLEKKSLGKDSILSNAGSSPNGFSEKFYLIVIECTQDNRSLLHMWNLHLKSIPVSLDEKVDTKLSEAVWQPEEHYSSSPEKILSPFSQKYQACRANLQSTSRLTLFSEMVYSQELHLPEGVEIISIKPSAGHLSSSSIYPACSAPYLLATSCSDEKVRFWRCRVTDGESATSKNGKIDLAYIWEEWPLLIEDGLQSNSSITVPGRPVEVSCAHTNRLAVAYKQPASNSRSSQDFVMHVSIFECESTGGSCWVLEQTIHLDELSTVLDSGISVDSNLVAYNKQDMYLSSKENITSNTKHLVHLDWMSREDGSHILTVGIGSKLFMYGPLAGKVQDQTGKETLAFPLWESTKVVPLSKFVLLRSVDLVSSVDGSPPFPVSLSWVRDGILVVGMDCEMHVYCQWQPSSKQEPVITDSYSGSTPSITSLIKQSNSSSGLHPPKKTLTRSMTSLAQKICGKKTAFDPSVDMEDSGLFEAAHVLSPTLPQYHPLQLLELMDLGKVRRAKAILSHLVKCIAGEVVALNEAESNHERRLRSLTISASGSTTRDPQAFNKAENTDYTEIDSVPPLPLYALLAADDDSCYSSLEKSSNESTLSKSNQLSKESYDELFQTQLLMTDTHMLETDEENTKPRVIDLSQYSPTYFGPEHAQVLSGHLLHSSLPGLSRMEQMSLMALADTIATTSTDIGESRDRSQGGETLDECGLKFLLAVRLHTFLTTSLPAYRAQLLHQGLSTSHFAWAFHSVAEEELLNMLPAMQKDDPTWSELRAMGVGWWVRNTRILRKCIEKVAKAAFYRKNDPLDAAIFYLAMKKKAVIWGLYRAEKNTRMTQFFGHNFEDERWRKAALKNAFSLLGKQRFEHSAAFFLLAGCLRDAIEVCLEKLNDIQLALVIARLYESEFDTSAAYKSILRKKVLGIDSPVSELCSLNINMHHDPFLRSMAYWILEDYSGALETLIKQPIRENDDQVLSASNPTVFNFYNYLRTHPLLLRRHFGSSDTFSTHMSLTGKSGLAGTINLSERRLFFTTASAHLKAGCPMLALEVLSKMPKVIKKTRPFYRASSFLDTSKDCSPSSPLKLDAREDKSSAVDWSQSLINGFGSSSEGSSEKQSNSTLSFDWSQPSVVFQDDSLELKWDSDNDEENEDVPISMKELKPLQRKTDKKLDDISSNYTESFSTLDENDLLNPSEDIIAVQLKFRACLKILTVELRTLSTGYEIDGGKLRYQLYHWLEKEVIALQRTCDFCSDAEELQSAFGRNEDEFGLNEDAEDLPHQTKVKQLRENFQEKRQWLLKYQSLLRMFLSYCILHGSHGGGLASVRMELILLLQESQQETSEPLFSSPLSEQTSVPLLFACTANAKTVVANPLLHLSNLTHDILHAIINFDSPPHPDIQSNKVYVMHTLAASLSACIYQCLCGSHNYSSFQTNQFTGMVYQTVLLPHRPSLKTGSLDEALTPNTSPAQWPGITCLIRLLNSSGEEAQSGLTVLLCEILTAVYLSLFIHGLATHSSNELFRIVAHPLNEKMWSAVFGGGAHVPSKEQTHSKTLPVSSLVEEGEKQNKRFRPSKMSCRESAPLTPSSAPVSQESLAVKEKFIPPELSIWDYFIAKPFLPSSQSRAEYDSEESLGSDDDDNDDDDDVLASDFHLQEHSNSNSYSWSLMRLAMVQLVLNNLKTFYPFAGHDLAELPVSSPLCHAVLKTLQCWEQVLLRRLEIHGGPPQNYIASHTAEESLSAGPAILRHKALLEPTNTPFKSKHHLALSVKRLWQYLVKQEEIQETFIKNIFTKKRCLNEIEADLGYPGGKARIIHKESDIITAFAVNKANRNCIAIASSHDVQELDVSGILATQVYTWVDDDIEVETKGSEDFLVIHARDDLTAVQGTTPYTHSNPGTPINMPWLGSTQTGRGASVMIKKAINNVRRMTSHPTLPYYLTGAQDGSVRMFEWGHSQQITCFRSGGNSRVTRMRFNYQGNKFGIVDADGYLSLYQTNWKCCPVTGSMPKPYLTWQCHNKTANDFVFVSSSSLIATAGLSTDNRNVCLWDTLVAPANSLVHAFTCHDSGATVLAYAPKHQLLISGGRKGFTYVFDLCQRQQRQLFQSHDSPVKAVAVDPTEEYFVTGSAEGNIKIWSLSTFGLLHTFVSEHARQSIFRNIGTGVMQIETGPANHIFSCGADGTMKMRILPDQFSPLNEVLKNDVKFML
Chain of UniProt P18146 (P18146 whole entry, looked up): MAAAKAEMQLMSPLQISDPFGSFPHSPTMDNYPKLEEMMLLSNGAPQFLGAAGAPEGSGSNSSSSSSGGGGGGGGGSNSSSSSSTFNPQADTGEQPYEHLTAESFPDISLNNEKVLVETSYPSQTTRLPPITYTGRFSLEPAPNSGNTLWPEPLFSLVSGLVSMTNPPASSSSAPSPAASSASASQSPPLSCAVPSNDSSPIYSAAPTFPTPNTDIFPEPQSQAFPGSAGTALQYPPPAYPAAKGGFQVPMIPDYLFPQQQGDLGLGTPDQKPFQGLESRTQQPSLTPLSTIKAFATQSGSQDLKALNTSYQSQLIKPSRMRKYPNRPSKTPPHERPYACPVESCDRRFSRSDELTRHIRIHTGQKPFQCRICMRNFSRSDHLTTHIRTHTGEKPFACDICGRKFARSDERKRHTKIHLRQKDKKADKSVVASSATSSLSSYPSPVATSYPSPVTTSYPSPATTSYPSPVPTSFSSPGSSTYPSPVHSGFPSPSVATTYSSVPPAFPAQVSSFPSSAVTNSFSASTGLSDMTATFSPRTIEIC
Chain of UniProt P34913 (P34913 whole entry, looked up): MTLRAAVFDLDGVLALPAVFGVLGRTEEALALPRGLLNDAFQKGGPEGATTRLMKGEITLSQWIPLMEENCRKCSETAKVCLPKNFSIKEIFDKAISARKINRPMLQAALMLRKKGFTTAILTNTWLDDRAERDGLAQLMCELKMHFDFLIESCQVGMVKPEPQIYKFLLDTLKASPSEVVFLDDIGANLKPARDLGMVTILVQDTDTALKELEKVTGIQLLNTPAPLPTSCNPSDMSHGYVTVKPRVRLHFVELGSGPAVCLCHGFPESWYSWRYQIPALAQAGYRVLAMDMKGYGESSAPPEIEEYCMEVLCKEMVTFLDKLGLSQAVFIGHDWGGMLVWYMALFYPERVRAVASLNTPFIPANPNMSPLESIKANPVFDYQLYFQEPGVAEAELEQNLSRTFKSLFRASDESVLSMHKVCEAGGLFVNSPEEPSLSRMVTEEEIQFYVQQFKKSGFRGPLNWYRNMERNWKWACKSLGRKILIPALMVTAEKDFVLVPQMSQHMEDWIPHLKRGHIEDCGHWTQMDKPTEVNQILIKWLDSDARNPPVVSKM
Chain of UniProt Q8N5C7 (Q8N5C7 whole entry, looked up): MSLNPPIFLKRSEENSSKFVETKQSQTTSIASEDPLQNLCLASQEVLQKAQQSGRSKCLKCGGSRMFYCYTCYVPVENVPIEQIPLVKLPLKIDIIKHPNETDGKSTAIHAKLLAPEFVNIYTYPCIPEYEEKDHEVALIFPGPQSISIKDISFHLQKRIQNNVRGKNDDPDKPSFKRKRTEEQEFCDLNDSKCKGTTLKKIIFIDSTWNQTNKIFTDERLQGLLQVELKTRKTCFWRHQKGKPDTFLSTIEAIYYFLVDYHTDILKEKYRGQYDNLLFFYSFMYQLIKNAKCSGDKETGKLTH
Chain of UniProt Q9NSI2 (Q9NSI2 whole entry, looked up): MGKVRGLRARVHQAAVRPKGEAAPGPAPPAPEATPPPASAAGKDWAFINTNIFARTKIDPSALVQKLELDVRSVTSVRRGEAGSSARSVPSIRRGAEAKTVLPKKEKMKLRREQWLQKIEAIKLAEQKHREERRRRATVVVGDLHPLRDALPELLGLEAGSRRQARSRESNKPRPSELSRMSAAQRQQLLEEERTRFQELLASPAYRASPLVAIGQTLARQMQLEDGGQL

Row | Target | log2 fold change [1] | log2 fold change [2] | log2 fold change [3] | log2 fold change [4] | log2 fold change [5] | log2 fold change [6] | log2 fold change [7] | log2 fold change [8] | log2 fold change [9] | log2 fold change [10]
1 | EMD (UniProt P50402) | 0.025 | 0.002 | -0.078 | 0.056 | 0.008 | 0.033 | -0.011 | -0.072 | 0.031 | 0.074
2 | EED, A0A5F9ZI63 | 0.056 | 0.049 | -0.04 | 0.028 | -0.1 | 0.05 | -0.036 | -0.033 | 0.032 | 0.012
3 | DNM2 (UniProt P50570) | 0.042 | 0.065 | 0.01 | -0.025 | 0.046 | -0.001 | 0.019 | 0.033 | 0.015 | -0.003
4 | DAG1 (UniProt Q14118) | 0.055 | 0.067 | -0.043 | 0 | -0.038 | -0.037 | -0.154 | -0.06 | -0.009 | 0.035
5 | CTSZ (UniProt Q9UBR2) | 0.053 | -0.025 | 0.027 | -0.047 | -0.013 | 0.023 | -0.017 | 0.073 | 0.057 | 0.09
6 | DNAH11 (UniProt Q96DT5) | -0.252 | -0.237 | 0.001 | 0.085 | 0.012 | -0.023 | -0.28 | -0.001 | 0.125 | 0.119
7 | EXOSC10 (UniProt Q01780) | 1.07 | -0.86 (active) | 0.136 | 0.008 | 0.078 | -0.101 | -0.444 | -0.055 | 0.052 | 0.067
8 | FAM207A (UniProt Q9NSI2) | -0.082 | -0.092 | -0.039 | -0.032 | -0.204 | -0.018 | -0.027 | 0.006 | -0.159 | -0.054
9 | DAB2 (UniProt P98082) | 0.107 | 0.112 | 0.01 | -0.035 | 0.037 | 0.008 | 0.002 | 0.019 | -0.156 | -0.006
10 | EHD2 (UniProt Q9NZN4) | -0.044 | 0.025 | 0.013 | -0.077 | 0.007 | -0.01 | -0.003 | 0.01 | -0.008 | 0.041
11 | DUS3L (UniProt Q96G46) | -0.073 | 0.025 | 0.118 | 0.059 | 0.016 | 0.037 | 0.042 | -0.001 | -0.043 | 0.078
12 | DBNL isoform 3 (UniProt Q9UJU6) | 0.06 | 0.024 | 0.034 | -0.063 | -0.012 | 0.146 | -0.008 | -0.004 | -0.084 | -0.066
13 | EGR1 (UniProt P18146) | -0.105 | 0.001 | 0.071 | 0.176 | 0.208 | 0.088 | -0.28 | -0.474 | 0.118 | -0.121
14 | ECPAS (UniProt Q5VYK3) | 0.058 | 0.087 | 0.001 | -0.06 | 0.042 | 0.009 | 0.048 | -0.01 | -0.028 | -0.018
15 | DCUN1D1 (UniProt Q96GG9) | -0.038 | 0.052 | 0.041 | -0.009 | 0.015 | 0.001 | 0.021 | -0.014 | -0.017 | 0.024
16 | DYNC1I2 isoform 5 (UniProt Q13409) | -0.009 | -0.016 | -0.033 | 0.003 | 0.025 | -0.006 | 0.057 | 0.016 | 0.007 | 0.018
17 | DNAJC7 (UniProt Q99615) | 0.02 | 0.065 | 0.061 | -0.002 | 0.014 | 0.024 | 0.013 | 0.023 | 0.005 | -0.043
18 | CTSA (UniProt P10619) | -0.058 | -0.065 | 0.001 | -0.004 | -0.053 | 0.018 | 0.04 | 0.003 | 0.021 | 0.051
19 | EDC3 (UniProt Q96F86) | -0.023 | 0.156 | 0.009 | 0.043 | -0.007 | -0.227 | -0.024 | -0.057 | -0.195 | -0.376 (active)
20 | CTNNB1 (UniProt P35222) | -0.035 | 0.062 | -0.033 | 0.025 | 0.092 | 0.108 | 0.036 | -0.01 | -0.002 | -0.032
21 | FAM3A (UniProt P98173) | -0.064 | 0.118 | -0.067 | 0.029 | 0.059 | 0.082 | 0.083 | -0.05 | -0.044 | 0.059
22 | DTWD1 (UniProt Q8N5C7) | 0.072 | 0.007 | 0.002 | -0.122 | 0.018 | 0.017 | -0.039 | 0.023 | 0.016 | 0.044
23 | FAM117A (UniProt Q9C073) | 0.127 | 0.054 | -0.056 | 0.053 | -0.279 (active) | -0.101 | -0.041 | -0.129 | -0.143 | -0.121
24 | DMXL1 (UniProt Q9Y485) | 0.059 | 0.071 | -0.006 | 0.006 | 0.068 | -0.001 | 0.024 | -0.02 | 0.019 | 0.034
25 | DHCR24 (UniProt Q15392) | 0.393 | 0.068 | -0.151 | 0.092 | 0.081 | -0.024 | 0.03 | -0.009 | -0.066 | -0.074
26 | EPHX2 (UniProt P34913) | -0.01 | 0.213 | -0.008 | 0.2 | 0.09 | -0.004 | 0.038 | -0.032 | 0.123 | -0.001
27 | EIF4E2 (UniProt O60573) | 0.013 | 0.056 | -0.026 | -0.045 | -0.007 | -0.054 | -0.111 | -0.009 | -0.032 | -0.008
28 | EIF2AK1 (UniProt Q9BQI3) | -0.002 | 0.006 | -0.042 | 0 | -0.029 | -0.114 | -0.029 | 0.021 | -0.007 | 0.012
29 | EFCAB14 (UniProt O75071) | 0.051 | -0.053 | 0.013 | 0.024 | -0.049 | 0.033 | 0.159 | -0.119 | 0.044 | -0.032
30 | EEF1AKNMT (UniProt Q8N6R0) | 0.063 | 0.15 | 0.008 | -0.022 | 0.114 | 0.013 | 0.091 | 0.058 | 0.023 | -0.061

From the supplement of paper PMC10849652
